Data reported in PubChem BioAssay AID1159580 (chemical genetic matrix, 2015).
Values joined by “and” are separate entries in the source; they are usually repeats but may differ in a detail not shown here. Equal values may be shown once. About 2,000 (36%) of roughly 5,500 compounds were called active. Inconclusive results (about 18%) are left out. Rule as the data show it: active = normalized growth mostly below about 0.91 (no sharp cut-off); inconclusive = no clear call, values can overlap the other calls; inactive = mostly above about 0.92. This is one part of the list.

Assay: chemical genetic growth profiling, strain panel (AID 1159580);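 also: tested at 20 µM; growth read once vehicle control cultures reached saturation at 30 °C; 1 = growth at the plate median or of vehicle wells; lower values mean less growth of the strain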
Conditions: S. cerevisiae deletion strains, growth OD
[1] = locus YGR229C, strain SMI1, hits give low values
[2] = locus YJR075W, strain HOC1, hits give low values

Measured: normalized growth

N[C@@H]1[C@@H](O)[C@H](O)[C@@H](CO)O[C@H]1O
inactive: locus YAL021C, strain ccr4, hits give low values 1.03 | locus YAL026C, strain drs2, hits give low values 1.01 | locus YAL030W, strain snc1, hits give low values 1.02 | locus YBL061C, strain skt5, hits give low values 1.03 | locus YBR009C, strain hhf1, hits give low values 1.02 | locus YBR021W, strain FUR4, hits give low values 1.01 | locus YBR023C, strain chs3, hits give low values 1.02 | locus YBR171W, strain sec66, hits give low values 1.04 | locus YBR229C, strain ROT2, hits give low values 1.01 | locus YBR231C, strain swc5, hits give low values 1.02 | locus YBR279W, strain paf1, hits give low values 1.03 | locus YCL011C, strain gbp2, hits give low values 1.02 | locus YCL016C, strain dcc1, hits give low values 1.02 | locus YCL029C, strain bik1, hits give low values 0.998 | locus YCL061C, strain MRC1, hits give low values 1.03 | locus YCL069W, strain vba3, hits give low values 1.02 | locus YCR088W, strain abp1, hits give low values 1.02 | locus YDL005C, strain med2, hits give low values 1.02 | locus YDL035C, strain GPR1, hits give low values 1 | locus YDL040C, strain nat1, hits give low values 1.01 | locus YDL074C, strain BRE1, hits give low values 1 | locus YDL101C, strain DUN1, hits give low values 1.01 | locus YDL185W, strain tfp1, hits give low values 1.01 | locus YDL192W, strain arf1, hits give low values 1.02 | locus YDR001C, strain nth1, hits give low values 1.02 | locus YDR069C, strain doa4, hits give low values 1.02 | locus YDR101C, strain arx1, hits give low values 0.975 | locus YDR137W, strain rgp1, hits give low values 1.03 | locus YDR150W, strain NUM1, hits give low values 1 | locus YDR159W, strain sac3, hits give low values 1.03 | locus YDR162C, strain NBP2, hits give low values 1 | locus YDR195W, strain ref2 1.04 | locus YDR297W, strain sur2, hits give low values 1.01 | locus YDR318W, strain mcm21, hits give low values 1 | locus YDR334W, strain swr1, hits give low values 1.02 | locus YDR335W, strain msn5, hits give low values 1.03 | locus YDR388W, hits give low values 1 | locus YDR392W, strain spt3, hits give low values 1 | locus YDR502C, strain sam2, hits give low values 1.01 | locus YEL003W, strain gim4, hits give low values 1.02 | locus YEL037C, strain rad23, hits give low values 1.02 | locus YEL061C, strain CIN8 (second series), hits give low values 1.02 | locus YEL061C, strain CIN8, hits give low values 1.02 | locus YER015W, strain faa2, hits give low values 1.03 | locus YER016W, strain bim1, hits give low values 1.01 | locus YER110C, hits give low values 1 | locus YER111C, strain swi4, hits give low values 1.03 | locus YER155C, strain BEM2 (second series), hits give low values 1.05 | locus YER155C, strain BEM2, hits give low values 1 | locus YER167W, strain BCK2, hits give low values 1.01 | locus YFR010W, strain ubp6, hits give low values 1.01 | locus YGL078C, strain dbp3, hits give low values 1.01 | locus YGL086W, strain mad1, hits give low values 0.999 | locus YGL167C, strain pmr1, hits give low values 1.03 | locus YGL173C, strain kem1, hits give low values 1.03 | locus YGL227W, strain vid30, hits give low values 1.02 | locus YGL240W, strain doc1, hits give low values 1.04 | locus YGL248W, strain PDE1, hits give low values 1.01 | locus YGL253W, strain hxk2, hits give low values 1.02 | locus YGR078C, strain PAC10, hits give low values 1 | locus YGR135W, strain pre9, hits give low values 1.05 | [1] 1 | locus YGR252W, strain gcn5, hits give low values 1.01 | locus YHR013C, strain ard1, hits give low values 1.06 | locus YHR027C, strain rpn1, hits give low values 1.06 | locus YHR030C, strain SLT2, hits give low values 1 and 0.98 | locus YHR079C, strain IRE1 (second series), hits give low values 1.01 | locus YHR079C, strain IRE1, hits give low values 0.968 | locus YHR094C, strain hxt1, hits give low values 0.998 | locus YHR129C, strain ARP1, hits give low values 0.994 | locus YHR142W, strain chs7, hits give low values 1.01 | locus YHR200W, strain rpn10, hits give low values 1.01 | locus YIL066C, strain RNR3, hits give low values 1 | locus YIL073C, strain SPO22, hits give low values 1.04 | locus YIL125W, strain kgd1, hits give low values 1.01 | locus YIR030C, strain dcg1, hits give low values 1.01 | locus YJL092W, strain hpr5, hits give low values 1.03 | locus YJL095W, strain BCK1 (second series), hits give low values 1.01 | locus YJL095W, strain BCK1, hits give low values 1.01 and 0.986 | locus YJL115W, strain asf1, hits give low values 1.03 | locus YJL129C, strain trk1, hits give low values 1.04 | locus YJL134W, strain LCB3, hits give low values 1.01 | locus YJL154C, strain vps35, hits give low values 1.02 | locus YJL164C, strain tpk1, hits give low values 1.04 | locus YJL166W, strain qcr8, hits give low values 1.03 | locus YJL168C, strain set2, hits give low values 1 | locus YJL187C, strain SWE1 (second series), hits give low values 1 | locus YJL187C, strain SWE1, hits give low values 1.01 | locus YJR043C, strain POL32, hits give low values 0.992 | locus YJR066W, strain TOR1, hits give low values 0.937 | [2] 1 | locus YKL009W, strain mrt4, hits give low values 1.01 | locus YKL068W, hits give low values 1 | locus YKL085W, strain MDH1 (second series), hits give low values 1.01 | locus YKL085W, strain MDH1, hits give low values 1.01 | locus YKL160W, strain elf1, hits give low values 1.04 | locus YKR001C, strain vps1, hits give low values 0.993 | locus YKR026C, strain gcn3, hits give low values 1.02 | locus YKR091W, strain srl3, hits give low values 1.02 | locus YLL001W, strain dnm1, hits give low values 1.03 | locus YLL026W, hits give low values 1.01 | locus YLL041C, strain sdh2, hits give low values 1.01 | locus YLR027C, strain aat2, hits give low values 1.01 | locus YLR039C, strain RIC1, hits give low values 1.05 | locus YLR058C, strain SHM2, hits give low values 1.01 | locus YLR102C, strain apc9, hits give low values 1 | locus YLR113W, strain HOG1, hits give low values 0.985 | locus YLR221C, strain rsa3, hits give low values 1.03 | locus YLR258W, strain gsy2, hits give low values 1.02 | locus YLR262C, strain YPT6 (second series), hits give low values 1.06 | locus YLR262C, strain YPT6, hits give low values 1.02 | locus YLR268W, strain sec22, hits give low values 1.01 | locus YLR320W, strain mms22, hits give low values 1.05 | locus YLR330W, strain CHS5, hits give low values 1 | locus YLR342W, strain FKS1 (second series), hits give low values 1.01 | locus YLR342W, strain FKS1, hits give low values 1.02 | locus YLR357W, strain rsc2, hits give low values 1.05 | locus YLR370C, strain arc18, hits give low values 1.02 | locus YLR371W, strain rom2, hits give low values 0.991 | locus YLR384C, strain iki3, hits give low values 1.03 | locus YLR418C, strain cdc73, hits give low values 1.01 | locus YML016C, strain PPZ1, hits give low values 1 | locus YML032C, strain rad52, hits give low values 0.994 | locus YML120C, strain ndi1, hits give low values 1.03 | locus YML124C, strain tub3, hits give low values 1.01 | locus YMR058W, strain fet3, hits give low values 1.02 | locus YMR078C, strain ctf18, hits give low values 1.01 | locus YMR125W, strain sto1, hits give low values 1.04 | locus YMR129W, hits give low values 1.01 | locus YMR205C, strain PFK2, hits give low values 1.04 | locus YMR223W, strain ubp8, hits give low values 1.02 | locus YMR231W, strain pep5, hits give low values 1.02 | locus YMR307W, strain GAS1, hits give low values 1.01 | locus YNL067W, strain RPL9B, hits give low values 1.01 | locus YNL071W, strain lat1, hits give low values 1.03 | locus YNL183C, strain NPR1, hits give low values 0.962 | locus YNL209W, strain ssb2, hits give low values 1.01 | locus YNL233W, strain BNI4, hits give low values 1.01 | locus YNL248C, strain rpa49, hits give low values 1.03 | locus YNL250W, strain rad50, hits give low values 1.05 | locus YNL271C, strain bni1, hits give low values 1.02 | locus YNL298W, strain CLA4, hits give low values 1.01 | locus YNL307C, strain MCK1, hits give low values 1.01 | locus YNL322C, strain KRE1 (second series), hits give low values 1.04 | locus YNL322C, strain KRE1, hits give low values 1 | locus YNR049C, strain mso1, hits give low values 1.02 | locus YNR052C, strain pop2, hits give low values 1.01 | locus YOL006C, strain TOP1, hits give low values 1.05 | locus YOL012C, strain htz1 0.886 | locus YOL147C, strain pex11, hits give low values 1.01 | locus YOR001W, strain rrp6, hits give low values 1.04 | locus YOR061W, strain CKA2, hits give low values 1 | locus YOR069W, strain VPS5, hits give low values 1.01 | locus YOR070C, strain gyp1, hits give low values 1.03 | locus YOR080W, strain dia2, hits give low values 1.04 | locus YOR083W, strain WHI5, hits give low values 1.04 | locus YOR106W, strain vam3, hits give low values 1.06 | locus YOR136W, strain idh2, hits give low values 1.01 | locus YOR144C, strain elg1, hits give low values 1 | locus YOR184W, strain ser1, hits give low values 1.01 | locus YOR231W, strain MKK1, hits give low values 1 | locus YOR265W, strain rbl2, hits give low values 1.06 | locus YOR270C, strain vph1, hits give low values 1.08 | locus YOR290C, strain snf2, hits give low values 0.979 | locus YOR316C, strain cot1, hits give low values 1.01 | locus YPL051W, strain arl3, hits give low values 1.03 | locus YPL078C, strain atp4, hits give low values 1.03 | locus YPL106C, strain sse1, hits give low values 1.03 | locus YPL240C, strain hsp82, hits give low values 1.02 | locus YPL256C, strain CLN2, hits give low values 0.985 | locus YPR119W, strain clb2, hits give low values 1.01 | locus YPR141C, strain kar3, hits give low values 1.01 | locus YPR163C, strain tif3, hits give low values 1.01 | locus YPR167C, strain met16, hits give low values 1.01 | strain wtn01, hits give low values 1.02

OCC1O[C@H](O)C(Cl)C(O)C1O (some centres undefined)
inactive: locus YAL013W, strain DEP1, hits give low values 1.01 | locus YAL040C, strain CLN3, hits give low values 1.01 | locus YCL061C, strain MRC1 (second series), hits give low values 1.01 | locus YDR363W, strain ESC2, hits give low values 0.977 | locus YER002W, strain NOP16, hits give low values 1 | [1] 0.994 | [2] 0.984 | locus YNL128W, strain TEP1, hits give low values 1.01 | locus YNL175C, strain NOP13, hits give low values 1.02 | locus YNL197C, strain WHI3, hits give low values 0.986 | locus YNL224C, strain SQS1, hits give low values 1 | locus YOR083W, strain WHI5 (second series), hits give low values 1.02 | locus YPL055C, strain LGE1, hits give low values 0.979 | locus YPL241C, strain CIN2, hits give low values 1.01
